Results on 15 compounds are retold here after PubChem BioAssay (NCI).

The panel holds about 83,000 compounds, 20% with a hit somewhere; the sample as a whole holds those more often.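 Activity criterion: percent growth below 10, measured after cells in 96-well plates were exposed to a single compound concentration for 48 hours.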 Values without a mark were called inactive. The source made the active and inactive calls.

Assay in all cases: NCI-60 one-dose screen, 48 h (100 = growth as untreated, 0 = no growth, -100 = all killed)
What all share (conditions): 10 µM unless noted

In assay [1] the test system is DU-145 prostate.
Assay [2] relates to K-562 leukemia.
For assay [3], the system named is MALME-3M melanoma.
For assay [4], the system named is MDA-MB-231 breast.
Assay [5] deals with SF-268 CNS.
For assay [6], the system named is SF-295 CNS.
The test system of assay [7] is SF-539 CNS.
The test system of assay [8] is UACC-257 melanoma.
Assay [9] relates to M14 melanoma.
In assay [10] the test system is RXF 393 renal.

Take `COc1ccc2cc(-c3ccc(-c4ccc(C(=N)N)cc4)s3)ccc2c1`: the growth in assay [1] was 61%; in assay [2], 40%; in assay [3] it was 104%; in assay [4] it was 100%; in [5], 94.6%; in assay [6] it was 101%. Also, the growth in assay [7] was 98.9%; in [8] it was 104%; in assay [9] it was 97.6%.

In the case of `COc1ccc(-c2ccc(-c3ccc(-c4ccc(C(=N)N)cc4)s3)s2)cc1OC`, the growth in assay [1] is 36.4%; in [2], -50% (active); in [3], 92.6%; in [4], 80.2%; in [5], 87.1%; in assay [6], 99.7%. The growth was 88.9% in assay [7], 103% in [8] and 99% in [9].

As for `Clc1cc2c(nn1)Nc1ccccc1S2`, the growth was 109% in assay [1]; 98.2% in assay [2]; 103% in assay [3]; 114% in assay [4]; 102% in [5]; 108% in assay [6]. The figures for the growth in [7], in assay [8] and in assay [9] were 89%, 73.5% and 107%, respectively.

On to `Fc1ccccc1-c1nc(-c2nc3cc(Cl)c(Cl)cc3[nH]2)c2ccccn12`, for which the growth in [1] is 51.5%; in [2], 73.1%; in [3], 34.5%; in assay [4], 91.4%; in assay [10], 69.2%; in [5], 77.4%. For the same compound, the growth is 82.2% in assay [8] and 71% in assay [9].

Turning to `Cc1[nH]c2ccc(F)cc2c1CCNC(=O)C1CCN(C(=O)c2ccccc2)CC1`, the growth is 82.9% [25 µM] in assay [1]; 90.4% [25 µM] in assay [2]; 75.6% [25 µM] in assay [3]; 79.4% [25 µM] in [4]; 79.5% [25 µM] in assay [5]; 96.1% [25 µM] in assay [6]. In addition, the values for the growth in [7], in assay [8] and in assay [9] were 86.4% [25 µM], 98.3% [25 µM] and 98.3% [25 µM], respectively.

For `Cc1ccc(-c2cc3nc(C(Cl)Cl)nc(-c4cccnc4)n3n2)cc1`, the growth in [1] is -22% (active); in assay [2], 9.52% (active); in assay [3], 5.51% (active); in assay [4], 2.53% (active); in assay [5] it was 25.7%; in [6], 4.01% (active). The growth was 63% in assay [7], 86% in assay [8] and 61% in assay [9].

In the case of `C=CCSc1n[nH]c(-c2cccs2)n1`, the growth was 121% in assay [1]; 85.6% in [2]; 110% in [3]; 121% in [4]; 111% in assay [5]; 106% in assay [6]. Further, the growth is 98.3% in assay [7], 76.4% in assay [8] and 104% in assay [9].

On to `O=[N+]([O-])c1cnc(Sc2ccncn2)s1`, for which the growth is -21.5% (active) in assay [1]; -44.4% (active) in assay [2]; -63.5% (active) in assay [3]; 75.4% in assay [4]; 35.7% in assay [5]; 102% in assay [6]. Also, the figures for the growth in assay [7], in [8] and in assay [9] were 91.1%, -18.7% (active) and 6.85% (active), respectively.

On to `COc1ccc(-c2c(N)n[nH]c2-c2cc(OC)c3c(c2)OCCO3)cc1`, for which the growth in assay [1] is 96.1%; in [2], 12.1%; in [3], 39.3%; in assay [4] it was 87.7%; in assay [10], 74%; in assay [5], 79.9%. The growth in assay [8] is 88.1%; in assay [9], 65.2%.

In the case of `COc1cc(-c2nn(-c3cccc(NC(=O)c4ccc(Cl)c(C(F)(F)F)c4)c3)cc2-c2ccncc2)ccc1Cl`, the growth in [1] is 65.4%; in [2] it was 8.65% (active); in assay [3], 16.8%; in assay [4] it was 25.8%; in assay [10], -0.403% (active); in assay [5], 46.7%. The growth in assay [7] was 33%; in assay [8], 23.5%; in assay [9], 26.2%.

As for `COc1ccc(N2CCN(Cc3cc(C(=O)/C=C/c4c[nH]c5ccccc45)ccc3O)CC2)cc1`, the growth in [1] was 114%; in [2], 101%; in assay [3], 95.6%; in assay [4] it was 103%; in [10], 104%; in [5], 101%. In addition, the growth was 96.6% in assay [7], 102% in [8] and 102% in [9].

Turning to `Cc1c(C(=N)C(C#N)C#N)c(=N)oc2c1ccc1ccccc12`, the growth in [1] is 103%; in assay [2], 72.8%; in [3], 111%; in assay [4], 97.9%; in [5], 88.4%; in [6], 96.5%. The growth is 94.1% in [7], 60.6% in assay [8] and 88% in assay [9].

Take `CC(C)(C)NCCC(O)c1cc2c(Cl)cc(Cl)cc2c2cc(C(F)(F)F)ccc12` (stereo not drawn): the growth in [1] is -95.1% (active); in assay [2], -72.2% (active); in assay [3], -53.3% (active); in [4], -74.4% (active); in assay [10], -95.9% (active); in assay [5], -88.6% (active). In addition, the growth was -82.2% (active) in assay [7], -81.7% (active) in assay [8] and -77.4% (active) in assay [9].

Take `CC(=O)Nc1ccc(S(=O)(=O)n2ccc(-c3ccc4c(c3)CCC(C)(C)O4)n2)cc1`: the growth in assay [1] is 83.5%; in assay [2], 36.7%; in assay [3] it was 82.5%; in [4], 88.6%; in assay [5], 77.3%; in assay [6] it was 60.2%. The growth in assay [7] is 73.8%; in assay [8], 46%; in assay [9], 64.7%.

`NNc1cccc(/C=C/c2ccccc2)cc1=O`: the growth in [1] is 68.2%; in assay [2] it was 45.5%; in assay [3], 103%; in assay [4], 58.1%; in [10] it was 91.9%; in assay [5] it was 57.6%. The growth in assay [7] is 62.4%; in assay [8], 95.3%; in [9] it was 61.4%.
